This passage reports growth results from PubChem BioAssay (NCI).

Among the test systems are T-47D breast; BT-549 breast; MDA-MB-435 melanoma; MCF7 breast; HCT-116 colon; HCC-2998 colon; KM12 colon; SW-620 colon.
Holding throughout (assay): NCI-60 one-dose screen, 48 h (100 = growth as untreated, 0 = no growth, -100 = all killed)
Holding throughout (settings): 10 µM unless noted

Structures are written as SMILES. This is part of a sample that, as a whole, favours compounds with a hit. Of some 83,000 tested, about 20% had one in any assay.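 The test compound was applied at a single concentration to cells in 96-well plates for 48 hours, and percent growth was recorded.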 A number with no mark means an inactive call. Activity calls are given as the source filed them. Rule for the calls: active = growth percent below 10; inactive = the rest.

With `Cc1ccccc1C[P+](c1ccccc1)(c1ccccc1)c1ccccc1`, the growth in the experiment on T-47D breast was 26%; in the experiment on BT-549 breast it was 29.6%; in the experiment on MDA-MB-435 melanoma, 14.6%; in the experiment on MCF7 breast, 10.8%; in the experiment on HCT-116 colon, 15.7%; with HCC-2998 colon, 12.2%. The growth in the experiment on KM12 colon is 14.5%.
As to `CCn1c(SCC(=O)c2ccc(Br)cc2)nnc1-c1cc2c([nH]c3ccccc32)c(-c2cccc(O)c2)n1`, the growth is 29.4% with T-47D breast; 71.9% in the experiment with BT-549 breast; 31.3% in the experiment with MDA-MB-435 melanoma; 40.5% in the experiment on MCF7 breast; 70.1% in the experiment on HCT-116 colon; 98.4% in the experiment with HCC-2998 colon. In the experiment on KM12 colon, the growth was 66.5%.
Take `COc1ccc2c(-c3ccc(F)cc3)c(C#N)c(=NC(C)=O)oc2c1`: the growth was 55.8% in the experiment with T-47D breast; 29.1% in the experiment with BT-549 breast; -3.09% (active) with MDA-MB-435 melanoma; 21.4% in the experiment with MCF7 breast; 25% in the experiment on HCT-116 colon; 60.3% in the experiment with HCC-2998 colon. For the same compound, the growth with KM12 colon is 30.3%.
Take `CN(C)CCCOc1c(Br)cc(/C=C/C(=O)N(C)CCc2cc(Br)c(OCCCN(C)C)c(Br)c2)cc1Br`: the growth with T-47D breast is 92.8%; in the experiment with BT-549 breast, 76.5%; in the experiment with MDA-MB-435 melanoma, 19.8%; in the experiment with MCF7 breast, 32.5%; with HCT-116 colon, 12.1%; in the experiment on HCC-2998 colon it was 73%. In addition, the growth in the experiment on KM12 colon was 47.7%.
For `FC(F)(F)c1cccc([Si](F)(c2cccc(C(F)(F)F)c2)c2cccc(C(F)(F)F)c2)c1`, the growth is 40.4% with T-47D breast; 64.5% with BT-549 breast; 95% in the experiment with MDA-MB-435 melanoma; 67.1% in the experiment on MCF7 breast; 15.6% with HCT-116 colon; 99% in the experiment with HCC-2998 colon. For the same compound, the growth with KM12 colon was 74.8%.
Consider `Cc1nc(-c2ccc(Cl)cc2)ccc1NC(=O)Nc1cccc(C(F)(F)F)c1`, for which the growth is 87.5% with T-47D breast; 98.6% with BT-549 breast; 103% in the experiment on MDA-MB-435 melanoma; 81% with MCF7 breast; 74.5% in the experiment with HCT-116 colon; 107% in the experiment on HCC-2998 colon. The growth in the experiment on KM12 colon is 101%.
In the case of `CCOc1ccccc1C(=O)N1CCN(c2cc(Cl)cc(Cl)c2)CC1`, the growth with T-47D breast is 49%; in the experiment on BT-549 breast it was -13.2% (active); in the experiment on MDA-MB-435 melanoma, -12.8% (active); with MCF7 breast, 15.2%; in the experiment on HCT-116 colon, -6.57% (active); with HCC-2998 colon, 16.4%. Also, the growth in the experiment with KM12 colon was 8.79% (active).
`CCc1c2cc(Cl)ccc2n2cc(Cc3ccccc3)[nH]c(=O)c12`: the growth with T-47D breast is 104%; in the experiment on BT-549 breast, 101%; with MDA-MB-435 melanoma, 102%; in the experiment with SW-620 colon, 99.4%; with HCC-2998 colon, 97.1%; in the experiment on KM12 colon it was 98%.
With `COc1cc(/C=C/C(=O)N2CCC=CC2=O)cc(OC)c1OC`, the growth with T-47D breast was 25.6%; with BT-549 breast it was 58.3%; in the experiment with MDA-MB-435 melanoma, 57.2%; in the experiment with MCF7 breast, 15.3%; with HCT-116 colon, 6.96% (active); with HCC-2998 colon, 100%. For the same compound, the growth with KM12 colon is 66.6%.
With `CNC(=O)NN`, the growth in the experiment with T-47D breast is 92.3%; in the experiment on MDA-MB-435 melanoma it was 102%; in the experiment on SW-620 colon it was 93.7%; in the experiment with MCF7 breast, 98.1%; with HCT-116 colon, 93.6%; in the experiment with HCC-2998 colon, 101%. The growth in the experiment on KM12 colon is 101%.
For `CCNc1cc(S(=O)(=O)O)ccc1C`, the growth with T-47D breast is 90%; in the experiment with MDA-MB-435 melanoma, 107%; in the experiment with SW-620 colon it was 104%; in the experiment on MCF7 breast it was 98.6%; in the experiment with HCT-116 colon, 98.3%; in the experiment on HCC-2998 colon it was 103%. In the experiment on KM12 colon, the growth was 107%.
Turning to `Cc1cccc[n+]1CCC[n+]1ccccc1C`, the growth in the experiment on T-47D breast was 85.6%; in the experiment on MDA-MB-435 melanoma, 102%; in the experiment with SW-620 colon it was 107%; with MCF7 breast, 96.5%; in the experiment with HCT-116 colon it was 86.1%; in the experiment on HCC-2998 colon, 107%. Moreover, in the experiment on KM12 colon, the growth was 100%.
For `CCOC(=O)C1CN(Cc2ccccc2)C(=O)C1=O` (centres undefined), the growth in the experiment with T-47D breast is 104%; in the experiment with MDA-MB-435 melanoma it was 98.6%; in the experiment on SW-620 colon, 95%; in the experiment with MCF7 breast, 100%; with HCT-116 colon, 92.9%; with HCC-2998 colon it was 118%. The growth in the experiment with KM12 colon was 108%.
Consider `COc1ccc(-c2nnc(SCC(=O)Nc3ccc(C(=O)/C=C/c4ccccc4)cc3)o2)cc1OC`, for which the growth with BT-549 breast was 98.3%; in the experiment on MDA-MB-435 melanoma it was 92.7%; in the experiment with SW-620 colon, 103%; in the experiment with MCF7 breast, 56%; with HCT-116 colon, 51.8%; in the experiment on HCC-2998 colon it was 116%. Further, the growth with KM12 colon is 99.6%.
Take `CC(=O)Nc1ccc([I+]c2ccc([N+](=O)[O-])cc2)cc1`: the growth in the experiment on T-47D breast was 68.1%; in the experiment on MDA-MB-435 melanoma, 109%; in the experiment with SW-620 colon it was 95.1%; in the experiment with MCF7 breast it was 94.8%; with HCT-116 colon, 81%; with HCC-2998 colon, 106%. The growth in the experiment with KM12 colon is 104%.
Take `CSc1nc(N)nc2c1ncn2C`: the growth was 90.3% with T-47D breast; 102% with MDA-MB-435 melanoma; 101% in the experiment on SW-620 colon; 96.7% in the experiment with MCF7 breast; 92.1% with HCT-116 colon; 99.8% in the experiment with HCC-2998 colon. Besides, the growth in the experiment with KM12 colon was 95.6%.
For the compound `N#CC(C#N)=C(C#N)c1c[nH]c2ccccc12`, the growth is 60.8% in the experiment with T-47D breast; 95.6% in the experiment with MDA-MB-435 melanoma; 62.4% in the experiment on SW-620 colon; 74.7% in the experiment with MCF7 breast; 85.4% in the experiment on HCT-116 colon; 106% in the experiment on HCC-2998 colon. In addition, the growth with KM12 colon was 102%.
On to `O=C1C(SCCO)=C(SCCO)C(=O)N1c1ccc(-c2ccccc2)cc1`, for which the growth in the experiment with T-47D breast was 24%; in the experiment with MDA-MB-435 melanoma, 92.2%; in the experiment with SW-620 colon, -66.9% (active); with MCF7 breast, 80.5%; in the experiment with HCT-116 colon, 13.7%; in the experiment on HCC-2998 colon, 79.8%. Moreover, the growth in the experiment on KM12 colon is 83.4%.
Regarding `Cc1cccc(NCS(=O)(=O)O)c1`, the growth in the experiment with T-47D breast was 94.1%; with MDA-MB-435 melanoma, 108%; in the experiment with SW-620 colon, 101%; with MCF7 breast, 95.1%; in the experiment with HCT-116 colon, 102%; in the experiment on HCC-2998 colon it was 96.9%. For the same compound, in the experiment with KM12 colon, the growth is 112%.
`CC(=O)N[C@@H](CNC(=O)c1cc(NC(=O)c2cc(NC(=O)c3cc(NC(=O)c4nccn4C)cn3C)cn2C)cn1C)CC(=O)Nc1cn(C)c(C(=O)Nc2cc(C(=O)Nc3cc(C(=O)Nc4cc(C(=O)NCCCN(C)CCCNC(=O)c5cccc(C(=O)O)c5)n(C)c4)n(C)c3)n(C)c2)n1`: the growth with T-47D breast was 41.5%; in the experiment on MDA-MB-435 melanoma, 95.5%; in the experiment with SW-620 colon, 90.9%; with MCF7 breast, 77.8%; with HCT-116 colon it was 43.9%; in the experiment on HCC-2998 colon, 106%. Moreover, in the experiment on KM12 colon, the growth is 42.6%.
Turning to `CCC(N)(C(=O)O)c1ccc(F)cc1` (centres undefined), the growth was 111% in the experiment with T-47D breast; 105% in the experiment on MDA-MB-435 melanoma; 110% in the experiment on SW-620 colon; 93.5% in the experiment on MCF7 breast; 91.3% with HCT-116 colon; 95.4% with HCC-2998 colon. Moreover, in the experiment on KM12 colon, the growth is 105%.
Consider `O=C(C[n+]1ccccc1Cl)c1ccc2c(c1)CCCC2`, for which the growth was 79.6% in the experiment with T-47D breast; 92.1% with MDA-MB-435 melanoma; 82.8% in the experiment on SW-620 colon; 95.8% with MCF7 breast; 80.3% in the experiment with HCT-116 colon; 103% with HCC-2998 colon. In addition, the growth in the experiment with KM12 colon is 82.2%.
Regarding `O=C(O)c1ccccc1C(=O)c1ccc(I)cc1`, the growth with T-47D breast was 83.1%; in the experiment on MDA-MB-435 melanoma it was 107%; in the experiment on SW-620 colon, 97.4%; with MCF7 breast it was 92.1%; with HCT-116 colon, 99.9%; in the experiment with HCC-2998 colon it was 102%. For the same compound, the growth in the experiment with KM12 colon was 106%.
`COc1ccc(-c2c(C#N)cnc(N)c2-c2nc3cc(C)c(C)cc3[nH]2)cc1`: the growth with T-47D breast is 71.7%; with MDA-MB-435 melanoma it was -5.12% (active); in the experiment with SW-620 colon, 38.4%; with MCF7 breast it was 50.9%; in the experiment on HCT-116 colon, 20.7%; with HCC-2998 colon it was 1.45% (active). Also, in the experiment on KM12 colon, the growth was 17.2%.
For `C=C1C(=O)O[C@H]2[C@H]1CC/C(COC(=O)c1ccc(Br)cc1)=C\CC[C@@]1(C)O[C@@H]21`, the growth was -47% (active) in the experiment with T-47D breast; -8.16% (active) in the experiment with BT-549 breast; -35.4% (active) in the experiment with MDA-MB-435 melanoma; -18.5% (active) with MCF7 breast; -84.3% (active) in the experiment with HCT-116 colon; 87.3% in the experiment on HCC-2998 colon. Moreover, in the experiment with KM12 colon, the growth was 56.2%.
Turning to `O=c1[nH]ccc2nc(N3CCC(O)CC3)nc(Nc3cccc(C(F)(F)F)c3)c12`, the growth in the experiment with BT-549 breast was 16.5%; with MDA-MB-435 melanoma, 7.33% (active); with SW-620 colon, 48.9%; in the experiment on MCF7 breast, 22.4%; in the experiment on HCT-116 colon, 42%; with HCC-2998 colon, 83.8%. Moreover, the growth with KM12 colon is 23%.
On to `COc1cccc(/C=N/C(=S)NC2(C)C3CCC(C3)C2(C)C)c1O` (centres undefined), for which the growth is 56.5% in the experiment on T-47D breast; 89.8% with MDA-MB-435 melanoma; 47.8% in the experiment on MCF7 breast; 53.4% in the experiment on HCT-116 colon; 108% in the experiment on HCC-2998 colon; 87.8% with KM12 colon.
Turning to `O=C(C[n+]1cccc(Br)c1)c1ccc2c(c1)CCCC2`, the growth is 91.6% in the experiment with T-47D breast; 100% in the experiment on MDA-MB-435 melanoma; 103% in the experiment on SW-620 colon; 90.4% in the experiment with MCF7 breast; 88.2% with HCT-116 colon; 103% with HCC-2998 colon. Moreover, the growth with KM12 colon is 108%.
